Assay results from PubChem BioAssay (NCATS).
Records with an inconclusive call do not appear. Entries that show only a call come without a potency. Active and inactive are the calls of the source. Unless noted, calls follow the shape of the dose curve; as a rule, active = well fitted curve in the direction sought with a large enough effect; inconclusive = small, poorly fitted or top-dose-only effect, or another doubt; inactive = no such curve, though single readings can be large; an effect the other way counts as inactive or inconclusive.

Assays:
[1] = Cell Viability - SK-N-SH (AID 435; calls by dose curve;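 also: potency is read from the fitted curve at half-maximal effect; compound exposure lasted 40 h at 37 °C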); conditions: SK-N-SH neuroblastoma cell viability qHTS
Outline: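 Human neuroblastoma line, 40 h exposure at 37 °C, ATP quantified via luciferase luminescence; DMSO and 100 uM tamoxifen define 0 and 100% inhibition for AC50 fitting.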

[2] = Cellular Toxicity (caspase-3) HepG2 (AID 654); conditions: HepG2 caspase-3 activation, luminescence, 0% = DMSO only, 100% = tamoxifen; series mostly up to 92.2 µM;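 also: cells exposed to compound for 16 hours before reading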
Outline: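 Caspase 3/7 activation in HepG2 is measured as rising luminescence after a 16 hr treatment at 37 °C. Values are scaled between DMSO basal and 100 uM tamoxifen, and AC50 is fitted with the Hill equation.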

[3] = Cellular Toxicity (caspase-3) SK-N-SH (AID 661); conditions: SK-N-SH caspase-3 activation, qHTS; series mostly up to 91.7 µM;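 also: cells exposed to compound for 16 hours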
Outline: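 Cells were seeded and incubated 5 hr at 37 °C, dosed with compound over a concentration range for 16 hr, then given Caspase-Glo 3/7 reagent for 1 hr at room temperature before luminescence reading.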

[4] = Cell Viability - LYMP2-015 (AID 971); conditions: LYMP2-015 lymphoblastoid cell viability; series mostly up to 92.2 µM;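 also: cells exposed to compound for 24 h; nearly all actives have a fitted effect of over 55% in size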; also: potency is read from the fitted curve at half-maximal effect
Outline: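 Cells are seeded at 2500 per well and incubated 5 hr at 37 C. Compounds are added across a concentration series for 24 hr at 37 C. CellTiter-Glo is added, and luminescence is read after 30 min at room temperature.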

[5] = Cell Viability - LYMP2-010 (AID 981); conditions: LYMP2-010 lymphoblastoid cell viability, qHTS; series mostly up to 92.2 µM;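 also: cells exposed to compound for 24 hours at 37 °C; nearly all actives have a fitted effect of over 55% in size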; also: potency is read from the fitted curve at half-maximal effect
Outline: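 Steps: seed 2500 LYMP2-010 cells per well; incubate 5 hr at 37 C; add compound; incubate 24 hr at 37 C; add CellTiter-Glo, wait 30 min at room temperature; read luminescence. Concentration-response fitted to Hill equation for AC50.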

[6] = Cell Viability - LYMP2-012 (AID 982); conditions: LYMP2-012 lymphoblastoid cell viability qHTS; series mostly up to 92.2 µM;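 also: cellular ATP by luciferase luminescence where a drop means cytotoxicity; cells exposed to compound for one day before reading; nearly all actives have a fitted effect of over 55% in size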; also: potency is read from the fitted curve at half-maximal effect
[7] = Cell Viability - LYMP2-018 (AID 985); conditions: LYMP2-018 lymphoblastoid cells, viability (qHTS); series mostly up to 92.2 µM;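 also: compound exposure lasted 24 hr at 37 °C; nearly all actives have a fitted effect of over 50% in size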; also: potency is read from the fitted curve at half-maximal effect
Outline: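 Seed 2500 lymphoblastoid cells per well, incubate 5 hr at 37 C, add compound and incubate 24 hr at 37 C, add CellTiter-Glo, wait 30 min at room temperature, then read luminescence.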

[8] = qHTS assay for small molecule agonists of retinoid X receptor alpha signaling (AID 588544; calls by dose curve); conditions: HEK293T RXRa-UAS-bla, beta-lactamase reporter, 18 h; 530 nm emission
[9] = biological target: Retinoic acid receptor RXR-alpha (Homo sapiens) (UniProt P19793); assay: as above; conditions: HEK293T RXRa-UAS-bla, beta-lactamase reporter, 18 h; series mostly up to 76.7 µM
Chain of Retinoic acid receptor RXR-alpha (Homo sapiens) (P19793 whole entry, looked up): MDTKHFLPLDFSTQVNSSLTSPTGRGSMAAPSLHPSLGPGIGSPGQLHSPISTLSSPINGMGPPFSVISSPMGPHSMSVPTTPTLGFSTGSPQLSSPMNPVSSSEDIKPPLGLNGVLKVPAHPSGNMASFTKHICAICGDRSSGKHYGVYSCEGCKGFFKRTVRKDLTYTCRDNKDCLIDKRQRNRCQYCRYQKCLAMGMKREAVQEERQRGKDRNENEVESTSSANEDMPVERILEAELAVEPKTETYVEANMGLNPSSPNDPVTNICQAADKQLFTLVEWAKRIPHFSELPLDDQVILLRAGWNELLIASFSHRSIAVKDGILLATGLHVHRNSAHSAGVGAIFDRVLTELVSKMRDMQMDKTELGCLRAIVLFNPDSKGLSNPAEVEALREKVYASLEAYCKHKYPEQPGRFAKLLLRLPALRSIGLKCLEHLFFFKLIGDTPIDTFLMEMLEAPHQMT

[10] = biological target: Thyroid hormone receptor beta (Homo sapiens) (UniProt P10828); assay: qHTS assay for small molecule agonists of thyroid hormone receptor beta signaling (AID 588545; calls by dose curve); conditions: TR-UAS-bla GripTite HEK 293, beta-lactamase ratio, agonist mode, 18 h; series mostly up to 76.7 µM
Chain of Thyroid hormone receptor beta (Homo sapiens) (P10828 whole entry, looked up): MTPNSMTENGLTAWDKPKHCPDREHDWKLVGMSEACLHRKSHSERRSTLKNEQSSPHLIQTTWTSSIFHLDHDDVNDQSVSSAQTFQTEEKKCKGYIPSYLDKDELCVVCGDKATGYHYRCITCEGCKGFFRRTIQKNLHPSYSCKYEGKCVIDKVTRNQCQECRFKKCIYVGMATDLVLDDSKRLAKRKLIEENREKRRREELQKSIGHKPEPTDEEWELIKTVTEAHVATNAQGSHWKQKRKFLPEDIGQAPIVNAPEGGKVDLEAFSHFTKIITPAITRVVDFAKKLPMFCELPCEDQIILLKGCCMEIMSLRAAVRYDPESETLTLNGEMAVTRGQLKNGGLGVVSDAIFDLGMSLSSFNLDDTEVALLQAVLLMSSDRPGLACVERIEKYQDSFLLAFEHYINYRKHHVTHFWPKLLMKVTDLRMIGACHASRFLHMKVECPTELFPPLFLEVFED
Outline: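 Efficacy and EC50 values derive from Hill fits of qHTS titration data, normalized to 10 nM T3 and DMSO-only wells. HEK 293 reporter cells were stimulated for 18 hrs at 37 C, with beta-lactamase activity measured by CCF4 fluorescence.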

[11] = qHTS assay for small molecule antagonists of retinoid X receptor alpha signaling (AID 588546; active = well fitted inhibition curve with a large enough effect in the signal ratio, with a control signal flat, not every such curve was filed as active; the % refers to the signal ratio;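 also: cells stimulated with 9-cis-retinoic acid as agonist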); conditions: HEK293T RXRa-UAS-bla, beta-lactamase ratio, antagonist mode; measured here: W530 green channel, cytotoxicity proxy
Outline: (§1)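 Beta-lactamase reporter inhibition, read as CCF4 fluorescence ratio (ex 405, em 460/530 nm) after 2 h at RT. HEK293T UAS-bla cells, 2500/well, were stimulated with 9-cis-RA at 500 or 100 nM final alongside test compound for 18 h at 37 C.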

[12] = biological target: Retinoic acid receptor RXR-alpha (Homo sapiens) (UniProt P19793); assay: as above; conditions: HEK293T RXRa-UAS-bla, beta-lactamase ratio, antagonist mode
Outline: as §1

[13] = biological target: Voltage-gated inwardly rectifying potassium channel KCNH2 (Homo sapiens) (UniProt Q12809); assay: qHTS Assay for Small Molecule Inhibitors of the Human hERG Channel Activity (AID 588834); conditions: U2OS BacMam hERG, FluxOR thallium flux fluorescence; series mostly up to 92.2 µM;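 also: lower thallium flux fluorescence means stronger hERG block; nearly all actives have a fitted effect of over 50% in size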; also: potency is read from the fitted curve at half-maximal effect
Chain of Voltage-gated inwardly rectifying potassium channel KCNH2 (Homo sapiens) (Q12809 whole entry, looked up): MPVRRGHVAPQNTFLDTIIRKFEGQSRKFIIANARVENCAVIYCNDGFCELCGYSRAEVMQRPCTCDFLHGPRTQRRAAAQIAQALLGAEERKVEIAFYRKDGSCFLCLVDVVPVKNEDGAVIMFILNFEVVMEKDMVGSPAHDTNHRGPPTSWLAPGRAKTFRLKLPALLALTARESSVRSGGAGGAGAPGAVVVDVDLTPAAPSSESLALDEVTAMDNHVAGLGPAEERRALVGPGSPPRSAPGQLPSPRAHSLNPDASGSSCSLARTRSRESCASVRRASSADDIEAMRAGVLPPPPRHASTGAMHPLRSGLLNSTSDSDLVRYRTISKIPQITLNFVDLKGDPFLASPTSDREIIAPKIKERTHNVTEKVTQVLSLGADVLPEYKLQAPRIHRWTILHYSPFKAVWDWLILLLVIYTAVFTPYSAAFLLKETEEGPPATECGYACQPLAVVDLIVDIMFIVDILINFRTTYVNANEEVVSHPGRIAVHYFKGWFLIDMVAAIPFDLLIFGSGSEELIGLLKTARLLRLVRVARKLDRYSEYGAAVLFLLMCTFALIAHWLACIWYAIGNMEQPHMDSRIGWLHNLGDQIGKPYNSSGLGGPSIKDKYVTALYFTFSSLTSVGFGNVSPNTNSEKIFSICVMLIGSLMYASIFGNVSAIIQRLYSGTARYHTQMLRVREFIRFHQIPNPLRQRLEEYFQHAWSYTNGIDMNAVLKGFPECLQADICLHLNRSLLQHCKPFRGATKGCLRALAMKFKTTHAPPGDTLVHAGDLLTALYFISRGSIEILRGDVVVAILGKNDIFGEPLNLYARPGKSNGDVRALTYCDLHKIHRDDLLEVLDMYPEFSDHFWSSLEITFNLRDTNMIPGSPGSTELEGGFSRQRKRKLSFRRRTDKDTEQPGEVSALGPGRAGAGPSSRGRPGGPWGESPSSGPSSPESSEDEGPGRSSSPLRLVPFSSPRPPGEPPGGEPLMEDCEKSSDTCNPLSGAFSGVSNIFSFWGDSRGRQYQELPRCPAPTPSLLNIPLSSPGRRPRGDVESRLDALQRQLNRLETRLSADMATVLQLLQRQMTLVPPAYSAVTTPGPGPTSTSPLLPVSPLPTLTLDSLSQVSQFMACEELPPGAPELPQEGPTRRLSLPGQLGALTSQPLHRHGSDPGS
Outline: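 Homogeneous FluxOR thallium flux assay using hERG-expressing U2OS cells (BacMam). Compound treatment about 10 minutes preceded stimulation; reduced fluorescence taken as channel block.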

[14] = qHTS assay for environmental chemicals that activate the Aryl hydrocarbon Receptor (AhR) signaling pathway (AID 651777); conditions: 1A2-DRE human hepatoma cells, luciferase, 24 h; activation: stronger effect = higher value; also: nearly all actives have a fitted effect of over 15% in size; also: potency is read from the fitted curve at half-maximal effect
Outline: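 Following a 24 hr incubation with test chemicals at 37 C and 5% CO2, 1A2-DRE human hepatoma cells received One-Glo reagent; after 30 min at room temperature, luciferase output reflected CYP1A2 induction via AhR.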

[15] = qHTS assay for cell viability of the p53RE-bla HCT-116 cell line (AID 743292); conditions: p53RE-bla HCT-116 viability, ATP luminescence, 16 h; series mostly up to 95 µM; also: nearly all actives have a fitted effect of over 55% in size
Outline: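 After plating at 4,000 cells per well and a 5 h rest at 37 C, HCT-116 cells carrying p53RE-bla received test chemicals in DMSO. Sixteen hours later at 37 C, CellTiter-Glo was added and luminescence recorded following 30 min at room temperature.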

[16] = Cell Viability - Renal Proximal Tubule (AID 545); conditions: renal proximal tubule cells viability; series mostly up to 91.7 µM; also: nearly all actives have a fitted effect of over 40% in size
Outline: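 In this qHTS format, normal rat kidney-derived proximal tubule cells in complete culture medium receive compound titrations, then sit 40 hours at 37 °C before luciferase-based ATP quantitation; potency is reported as AC50 from concentration-response curves.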

[17] = biological target: Cytochrome P450 3A4 (Homo sapiens) (UniProt P08684); assay: qHTS Assay for Inhibitors and Substrates of Cytochrome P450 3A4 (AID 884); conditions: recombinant CYP3A4, Luciferin-PPXE luminescence; series mostly up to 57.1 µM; also: nearly all actives have a fitted effect of over 50% in size
Chain of Cytochrome P450 3A4 (Homo sapiens) (P08684 whole entry, looked up): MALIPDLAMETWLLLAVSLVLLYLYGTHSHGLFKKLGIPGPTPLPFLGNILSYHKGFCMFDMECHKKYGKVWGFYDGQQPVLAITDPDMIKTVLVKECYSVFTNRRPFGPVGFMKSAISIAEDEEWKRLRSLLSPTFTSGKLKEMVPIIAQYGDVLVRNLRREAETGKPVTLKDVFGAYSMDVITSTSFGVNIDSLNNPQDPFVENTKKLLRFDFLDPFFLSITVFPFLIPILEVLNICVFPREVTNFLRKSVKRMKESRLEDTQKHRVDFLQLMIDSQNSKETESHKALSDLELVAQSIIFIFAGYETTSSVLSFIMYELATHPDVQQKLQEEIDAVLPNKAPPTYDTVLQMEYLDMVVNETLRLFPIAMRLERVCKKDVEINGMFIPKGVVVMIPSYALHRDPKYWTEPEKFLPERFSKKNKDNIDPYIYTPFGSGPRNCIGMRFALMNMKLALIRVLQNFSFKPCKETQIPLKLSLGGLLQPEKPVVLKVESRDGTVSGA
Outline: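 Luminescent readout of luciferin produced by CYP3A4 (20 nM) dealkylation of Luciferin-PPXE, 25 uM (its KM). NADPH-driven reaction ran 60 min at RT after 10 min compound preincubation; data scaled to 57 uM ketoconazole as 100% inhibition.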

[18] = Cell Viability - LYMP2-004 (AID 966); conditions: LYMP2-004 lymphoblastoid cell viability, qHTS; series mostly up to 92.2 µM;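 also: cells exposed to compound for 24 h; nearly all actives have a fitted effect of over 65% in size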
Outline: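 qHTS cytotoxicity: human lymphoblastoid line, 24 hr compound treatment, 37 C, complete medium. Viability read as cellular ATP via luciferase luminescence; tetraoctylammonium bromide served as positive control.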

[19] = Cell Viability - LYMP2-020 (AID 986); conditions: series mostly up to 92.2 µM
Outline: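 Seed 2500 cells per well and incubate 5 hr at 37 C. Add compounds at a concentration series and incubate 24 hr at 37 C. Add CellTiter-Glo, wait 30 min at RT, read luminescence, and fit a Hill curve for AC50.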

[20] = biological target: Nuclear receptor ROR-gamma (Homo sapiens) (UniProt P51449); assay: qHTS assay for small molecule antagonists of the retinoid-related orphan receptor gamma (ROR-gamma) signaling pathway (AID 651802); conditions: ROR-gamma antagonist cell reporter assay; series mostly up to 92.2 µM; also: nearly all actives have a fitted effect of over 60% in size; also: potency is read from the fitted curve at half-maximal effect
Chain of Nuclear receptor ROR-gamma (Homo sapiens) (P51449 whole entry, looked up): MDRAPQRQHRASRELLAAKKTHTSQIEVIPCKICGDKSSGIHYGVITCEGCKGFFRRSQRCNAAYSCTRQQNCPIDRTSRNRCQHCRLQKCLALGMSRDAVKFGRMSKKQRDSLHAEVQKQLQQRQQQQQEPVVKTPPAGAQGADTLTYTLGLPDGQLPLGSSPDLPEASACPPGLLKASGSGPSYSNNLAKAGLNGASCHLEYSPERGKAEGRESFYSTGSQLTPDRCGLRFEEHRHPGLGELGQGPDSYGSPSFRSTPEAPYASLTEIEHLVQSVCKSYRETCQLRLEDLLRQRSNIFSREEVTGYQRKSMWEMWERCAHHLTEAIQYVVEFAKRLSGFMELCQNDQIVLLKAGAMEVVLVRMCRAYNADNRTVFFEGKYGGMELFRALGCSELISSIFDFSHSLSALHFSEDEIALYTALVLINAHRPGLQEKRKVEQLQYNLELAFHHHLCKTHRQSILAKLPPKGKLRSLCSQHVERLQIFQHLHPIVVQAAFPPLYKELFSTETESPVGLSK
Outline: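 Steps: cells dispensed; compound or DMSO transferred by pin tool; doxycycline added to induce the ROR response element-driven luciferase; plates held 16hr at 37C; ONE-Glo added and luminescence measured.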

Structure (SMILES): CN(C)c1ccc(N)cc1
- Potency [1]: 41.7 µM (active)
- outcome [2]: inactive
- Potency [3]: inactive
- Potency [4]: 50.1 µM (active)
- Potency [5]: 50.1 µM (active)
- Potency [6]: 50.1 µM (active)
- Potency [7]: 63.1 µM (active)
- max response [8]: -18.3%
- outcome [9]: inactive
- Potency [10]: inactive
- max response [11]: -13%
- max response [12]: -17.1% (inactive)
- Potency [13]: 35.5 µM (active)
- Potency [14]: 44.7 µM (active)
- Potency [15]: inactive

Structure (SMILES): CCN(N=O)C(N)=O
- Potency [1]: > 92 µM (inactive)
- outcome [16]: inactive
- outcome [2]: inactive
- Potency [17]: inactive
- Potency [18]: inactive
- Potency [4]: inactive
- Potency [5]: inactive
- Potency [6]: inactive
- Potency [7]: inactive
- Potency [19]: inactive
- max response [8]: -12%
- outcome [9]: inactive
- Potency [10]: inactive
- max response [11]: -10.6%
- max response [12]: -5.46% (inactive)
- Potency [13]: inactive
- activation [14]: 0.0477% (inactive)
- Potency [20]: inactive
- Potency [15]: inactive

Structure (SMILES): N#CCc1ccccc1
- Potency [1]: > 92 µM (inactive)
- outcome [16]: inactive
- outcome [2]: inactive
- Potency [3]: inactive
- Potency [17]: inactive
- Potency [18]: inactive
- Potency [4]: inactive
- Potency [5]: inactive
- Potency [6]: inactive
- Potency [7]: inactive
- Potency [19]: inactive
- max response [8]: -3.72%
- outcome [9]: inactive
- max response [11]: -0.865%
- max response [12]: 20.3% (inactive)
- Potency [13]: inactive
- activation [14]: -0.841% (inactive)
- Potency [20]: inactive
- Potency [15]: inactive

Structure (SMILES): O=[N+]([O-])c1ccccc1CCl
- Potency [1]: > 92 µM (inactive)
- outcome [16]: inactive
- outcome [2]: inactive
- Potency [3]: inactive
- Potency [17]: inactive
- Potency [18]: inactive
- Potency [6]: inactive
- max response [8]: -8.73%
- outcome [9]: inactive
- Potency [10]: inactive
- max response [11]: 9.99%
- max response [12]: -4.02% (inactive)
- Potency [13]: inactive
- activation [14]: -0.0678% (inactive)
- Potency [20]: 42.2 µM (active)
- Potency [15]: inactive

Structure (SMILES): ClCCCCl
- Potency [1]: > 92 µM (inactive)
- outcome [16]: inactive
- outcome [2]: inactive
- Potency [17]: inactive
- Potency [4]: inactive
- Potency [5]: inactive
- Potency [6]: inactive
- Potency [7]: inactive
- Potency [19]: inactive
- max response [8]: 1.73%
- outcome [9]: inactive
- max response [11]: -7.74%
- max response [12]: 9.28% (inactive)
- Potency [13]: inactive
- activation [14]: -1.95% (inactive)
- Potency [20]: inactive
- Potency [15]: inactive

Structure (SMILES): C=C(Cl)CSC(=S)N(CC)CC
- Potency [1]: > 92 µM (inactive)
- outcome [16]: inactive
- outcome [2]: inactive
- Potency [3]: inactive
- Potency [18]: inactive
- Potency [4]: inactive
- Potency [6]: inactive
- max response [8]: -16.2%
- outcome [9]: inactive
- Potency [10]: inactive
- max response [11]: -2.71%
- max response [12]: 1.31% (inactive)
- Potency [13]: 39.8 µM (active)
- activation [14]: 0.101% (inactive)
- Potency [20]: inactive
- Potency [15]: inactive

Structure (SMILES): Cc1ccc(N)cc1C
- Potency [1]: > 92 µM (inactive)
- outcome [16]: inactive
- outcome [2]: inactive
- Potency [3]: inactive
- Potency [17]: inactive
- Potency [18]: inactive
- Potency [4]: inactive
- Potency [5]: inactive
- Potency [6]: inactive
- Potency [7]: inactive
- Potency [19]: inactive
- max response [8]: -0.563%
- outcome [9]: inactive
- Potency [10]: inactive
- max response [11]: -3.11%
- max response [12]: -2% (inactive)
- Potency [13]: inactive
- activation [14]: 3.36% (inactive)
- Potency [20]: inactive

Structure (SMILES): CN(C)c1ccc(N(C)C)cc1
- Potency [1]: > 92 µM (inactive)
- outcome [16]: inactive
- Potency [3]: inactive
- Potency [17]: inactive
- Potency [5]: 50.1 µM (active)
- max response [8]: -11.6%
- outcome [9]: inactive
- Potency [10]: inactive
- max response [11]: -9.82%
- max response [12]: 17.1% (inactive)
- Potency [13]: inactive
- activation [14]: 12.9% (inactive)
- Potency [20]: inactive
- Potency [15]: inactive

Structure (SMILES): CCOC(=O)CBr
- Potency [1]: > 92 µM (inactive)
- outcome [16]: inactive
- Potency [3]: inactive
- Potency [17]: inactive
- Potency [18]: inactive
- Potency [4]: inactive
- Potency [5]: inactive
- Potency [6]: inactive
- Potency [7]: inactive
- Potency [19]: inactive
- max response [8]: 8.56%
- outcome [9]: inactive
- Potency [10]: inactive
- max response [11]: -3.97%
- max response [12]: -3.36% (inactive)
- Potency [13]: inactive
- activation [14]: -0.43% (inactive)
- Potency [20]: inactive
- Potency [15]: inactive
